These results are taken from PubChem BioAssay.

Results filed as inconclusive are left out. Calls of active or inactive are those of the source. Unless noted, cut-off not given; nearly all actives show AC50 up to about 26 µM.

The target of assay [1] is ATP-dependent translocase ABCB1 (Homo sapiens) (UniProt P08183). Put plainly: P-glycoprotein substrate transport blockade – cell-based (AID 377; in the data active means fluorescence slope change above about 50%). To be noted: MDR1-expressing cells, fluorescent substrate accumulation slope; stronger effect = higher value; concentration not given here.
ATP-dependent translocase ABCB1 (Homo sapiens), sequence (P08183 whole entry, looked up): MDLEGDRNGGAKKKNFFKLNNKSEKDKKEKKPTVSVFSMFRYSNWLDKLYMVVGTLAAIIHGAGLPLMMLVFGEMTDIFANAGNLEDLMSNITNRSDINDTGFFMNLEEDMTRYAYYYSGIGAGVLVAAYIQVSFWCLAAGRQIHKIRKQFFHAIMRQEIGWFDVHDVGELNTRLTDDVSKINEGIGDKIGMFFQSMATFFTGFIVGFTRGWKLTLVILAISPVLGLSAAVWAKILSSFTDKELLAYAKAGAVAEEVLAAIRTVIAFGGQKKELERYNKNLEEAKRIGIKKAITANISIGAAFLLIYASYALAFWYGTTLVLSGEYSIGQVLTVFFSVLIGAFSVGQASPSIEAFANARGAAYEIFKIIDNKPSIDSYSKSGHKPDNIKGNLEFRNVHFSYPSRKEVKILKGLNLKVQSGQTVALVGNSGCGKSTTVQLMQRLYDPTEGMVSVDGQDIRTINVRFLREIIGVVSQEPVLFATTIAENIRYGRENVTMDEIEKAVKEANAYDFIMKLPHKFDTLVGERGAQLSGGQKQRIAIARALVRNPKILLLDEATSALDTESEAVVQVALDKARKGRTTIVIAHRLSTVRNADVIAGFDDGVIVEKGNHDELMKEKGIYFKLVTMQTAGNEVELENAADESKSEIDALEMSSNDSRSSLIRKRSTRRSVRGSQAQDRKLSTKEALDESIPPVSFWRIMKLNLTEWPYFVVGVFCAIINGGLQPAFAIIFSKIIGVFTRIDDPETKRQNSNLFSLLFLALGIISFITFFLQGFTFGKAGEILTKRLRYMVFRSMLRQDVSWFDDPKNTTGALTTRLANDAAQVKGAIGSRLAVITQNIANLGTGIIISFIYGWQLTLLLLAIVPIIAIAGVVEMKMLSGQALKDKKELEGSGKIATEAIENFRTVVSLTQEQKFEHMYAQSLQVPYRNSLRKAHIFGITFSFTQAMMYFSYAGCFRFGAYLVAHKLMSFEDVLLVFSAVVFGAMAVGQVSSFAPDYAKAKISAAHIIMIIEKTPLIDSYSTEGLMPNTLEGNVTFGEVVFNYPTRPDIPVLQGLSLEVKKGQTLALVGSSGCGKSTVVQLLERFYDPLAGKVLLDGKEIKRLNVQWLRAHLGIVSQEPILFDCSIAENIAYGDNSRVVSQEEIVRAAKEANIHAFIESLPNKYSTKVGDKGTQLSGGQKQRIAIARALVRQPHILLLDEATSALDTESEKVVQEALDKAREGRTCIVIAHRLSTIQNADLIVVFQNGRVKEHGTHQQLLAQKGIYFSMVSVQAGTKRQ
Assay [2] in a line: viability loss in pontine glioma line – cell-based, SU-DIPG-XIII, MIPE4.0, CellTiter-Glo, qHTS, dose response (AID 1347061; cut-off not given, nearly all actives have AC50 up to about 37 µM;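 further: cells exposed to compound for 48 hours before readout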). Particulars: CellTiter-Glo ATP luminescence. (In ATP-based viability assays light output follows the ATP content of the culture.)
Assay [3] is described as follows: growth inhibition of DIPG cells – cell-based, MIPE4.0 library, CellTiter-Glo luminescence, qHTS (AID 1347066; cut-off not given, nearly all actives have AC50 up to about 30 µM;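 further: cells exposed to compound for 48 hours before readout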). Particulars: SU-DIPG-VI viability, CellTiter-Glo ATP luminescence.
The nature of assay [4]: viability loss in pontine glioma line – cell-based, SU-DIPG-XVII, MIPE5.0, CellTiter-Glo, qHTS, dose response (AID 1347060).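 On AC50: cells exposed to compound for 48 hours before viability readout.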 Particulars: CellTiter-Glo ATP luminescence.
A short description of assay [5]: viability loss in pontine glioma line – cell-based, SU-DIPG-IV, MIPE4.0, CellTiter-Glo, qHTS, dose response (AID 1347063; cut-off not given, nearly all actives have AC50 up to about 30 µM;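 further: compound exposure lasted 48 hours before the viability readout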). Particulars: CellTiter-Glo ATP luminescence.
Assay [6] in a line: viability loss in pontine glioma line – cell-based, SU-DIPG-XXV, MIPE5.0, CellTiter-Glo, qHTS, dose response (AID 1347065).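 Further: cells exposed to compound for 48 hours before ATP readout.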 To be noted: CellTiter-Glo ATP luminescence.
Assay [7] is described as follows: JHH-DIPG-1 glioma cell viability, MIPE5.0 library, CellTiter-Glo luminescence, qHTS (AID 1347067).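 Further: cells exposed to compound for 48 hours before readout.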 To be noted: JHH-DIPG-1 glioma viability, CellTiter-Glo ATP luminescence.
Assay [8] is described as follows: growth inhibition of DIPG cells – cell-based, MIPE5.0 library, qHTS (AID 1347068; cut-off not given, nearly all actives have IC50 up to about 30 µM;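 on IC50: cells exposed to compound for 48 hours before viability readout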). To be noted: SU-DIPG-XXV viability. On the technique in general: Quantitative high-throughput screening tests each substance at several concentrations.
Assay [9] is described as follows: chitosan synthesis blockers in C. neoformans – flow cytometry, Cibacron Brilliant Red staining (AID 1347148; call rule not given here;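 further: compound exposure lasted three days at 37 degrees C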). Particulars: Cryptococcus neoformans chitosan, stronger effect = lower value; at 10 µM unless noted. (In general: In flow cytometry, cells or beads pass a laser one at a time.)
Assay [10] can be described thus: compounds altering HSF1 focus formation in cells – imaging, Selleck Cancer Library (AID 1347162; in the data active means plate-normalised HSF1 focus index below about 0.46). Particulars: human cells, HSF1 nuclear foci imaging, at 10 µM; SSMD: measured here: HSF1 foci SSMD mean; cell count: measured here: cell number; plate-normalised HSF1 focus index: stronger effect = lower value.
A short description of assay [11]: viability loss in pontine glioma line – cell-based, SU-DIPG-XIII, MIPE5.0, CellTiter-Glo, qHTS, dose response (AID 1347064; cut-off not given, nearly all actives have AC50 up to about 23 µM). Particulars: CellTiter-Glo ATP luminescence.
Assay [12] is described as follows: rescue of PC12 cells from polyQ htt toxicity – LDH release (AID 1610). Particulars: PC12 mutant huntingtin toxicity, final LDH at 4 uM, stronger effect = lower value.

With `COc1ccc2c(c1)C13CCCC[C@@H]1C(C2)N(C)CC3` (some centres undefined), the fluorescence slope change in [1] was 14.1% (inactive).
On to `C[C@]12CCC(=O)C=C1CC[C@@H]1[C@@H]2CC[C@@]2(C)[C@H]1CC[C@]2(C)O`, for which the compound was called inactive in [2] and in assay [3].
`CC(C)[C@]12O[C@H]1[C@@H]1O[C@]13[C@]1(O[C@H]1C[C@H]1C4=C(CC[C@@]13C)C(=O)OC4)[C@@H]2O`: the AC50 (as a rule, the midpoint of the concentration-response curve, whichever way the signal moves) in assay [4] is 0.186 µM (active); in [6], 0.209 µM (active); in assay [7], 0.0833 µM (active). Besides, the compound was called inactive in assay [2] and in [5]. For the same compound, the IC50 (as a rule, the midpoint of a concentration-inhibition curve) in [8] is 0.186 µM (active). Moreover, the fold fluorescence in assay [9] was 4.23 [at 138.7 µM] (inactive). Besides, in assay [10], the SSMD is -5.07. In [10], this compound came in with a cell count of 6670. The plate-normalised HSF1 focus index in assay [10] is 0.769 (inactive).
Take `CC[C@@H](C(N)=O)N1CCCC1=O`: the compound was classed as inactive in [4], in assay [2], in assay [5], in assay [11], in assay [3] and in assay [8].
For the compound `CC[C@@H]1/C=C/C=C/C[C@H](C)[C@@H](O)[C@](C)(O)C(=O)[C@H](C)[C@@H](O)[C@H](C)C(=O)[C@H](C)[C@@H](O)[C@H](C)/C=C/C(=O)O[C@H]2[C@@H](C)[C@@H](CC1)O[C@@]1(CC[C@@H](C)[C@@H](C[C@H](C)O)O1)[C@@H]2C`, in assay [9], the fold fluorescence was 5.62 [at 63.2 µM] (inactive).
With `NCCc1c[nH]c2ccc(O)cc12`, the fluorescence slope change in assay [1] was 73.4% (active). The fold fluorescence in [9] is 4 [at 283.7 µM] (inactive).
Consider `C#CC1(O)CCC2C3CCC4=CC(=O)CCC4(C)C3CCC21C` (centres undefined), for which the outcome in assay [4], in assay [11], in [6] and in assay [3] was inactive.
Take `N#CC(O[C@@H]1O[C@H](CO[C@@H]2O[C@H](CO)[C@@H](O)[C@H](O)[C@H]2O)[C@@H](O)[C@H](O)[C@H]1O)c1ccccc1` (some centres undefined): the compound was called inactive in [11] and in [7].
In assay [12], `C=C[C@H]1CN2CC[C@H]1C[C@@H]2[C@H](O)c1ccnc2ccccc12` registered a normalised LDH release of 0.806.
